Compound activity from PubChem BioAssay.
Rows were chosen to be rich in hits. Some 2.2% of all compounds tested hit in one or more screens of this group.
TrxR1 substrate – substrates of rat thioredoxin reductase 1. AID 588456. O89049. purified TrxR1 substrate turnover, NADPH consumption readout. Potency, µM (titrated, usually from 114 µM), inactives show at the highest dose activity change, negative = substrate turnover. 390,000 compounds, 0.01% hits; further: potency means the concentration at half of the fitted maximal effect; on the % scale 0 is the no-effect control and ±100 the full control effect; nearly all actives have a fitted effect of over 50% in size
Target sequence (O89049 whole entry, looked up): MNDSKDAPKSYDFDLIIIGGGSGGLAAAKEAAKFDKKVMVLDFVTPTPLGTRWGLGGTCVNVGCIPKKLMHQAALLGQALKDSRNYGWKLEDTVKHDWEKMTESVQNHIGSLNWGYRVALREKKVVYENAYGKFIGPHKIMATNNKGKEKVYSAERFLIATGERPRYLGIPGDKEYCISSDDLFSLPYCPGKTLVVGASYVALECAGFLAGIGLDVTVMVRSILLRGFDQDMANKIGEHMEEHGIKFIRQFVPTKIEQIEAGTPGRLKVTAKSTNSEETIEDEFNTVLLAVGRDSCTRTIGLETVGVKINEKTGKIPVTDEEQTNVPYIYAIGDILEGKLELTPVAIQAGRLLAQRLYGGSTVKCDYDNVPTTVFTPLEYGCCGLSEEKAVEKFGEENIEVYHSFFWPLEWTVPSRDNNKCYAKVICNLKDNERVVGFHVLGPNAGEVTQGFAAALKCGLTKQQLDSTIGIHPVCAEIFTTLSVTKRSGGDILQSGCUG
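Rat TrxR1, dispensed at 90 nM, was prereduced with 400 uM NADPH (final) for 5 min at ~22 deg C, then incubated with compound 15 min before 400 uM selenite. A first-read NADPH fluorescence drop versus no-compound background flagged substrates.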
Giardia kill – Giardia lamblia killing; Giardia lamblia trophozoite viability; activity change, % at 7.66 µM, hits read low; 340,000 compounds, 0.15% hits; in the data active means activity change below about -80%; inconclusive means between about -30% and that limit;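 further: parasites exposed to compound for two days anaerobically before the ATP read; on the % scale 0 is the no-effect control and ±100 the full control effect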
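Each well holds 100 Giardia trophozoites and compound. After two days (48 hrs) at 37 deg C in anaerobic conditions, ATP is quantified by luminescence.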
IL-2 act – activates IL-2 in a cell-based reporter assay. activation, % (series mostly up to about 46 µM). 360,000 compounds, 0.065% hits. IL-2 activation reporter assay, cell-based qHTS; stimulated with anti-CD3/CD4/CD28 beads; in transgenic mouse T cells; in the data active means activation above about 50%; inconclusive means mostly about 30% to 49%; further: 0% is about no effect
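Unstimulated transgenic mouse T cells; 60-min compound exposure; bead-based TCR/CD4/CD28 stimulation; 18 h culture, 37 degrees C; dual fluorescence (EGFP, DsRed) plate cytometry.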
BRCA1 expr up – increases BRCA1 expression. Potency, µM (doses to about 46.1 µM), inactives show at the highest dose activation, most hits filed as activators. MCF7-BRCA1-FFLuc reporter, luminescence, 48 h; response scale: scaled: vehicle 0%, 10 µM genistein 100%. 380,000 compounds, 1.1% hits. AID 624202; further: potency means the concentration at half of the fitted maximal effect; nearly all actives have a fitted effect of over 80% in size
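Compounds are tested at multiple concentrations on MCF7 BRCA1-luciferase reporter cells seeded at 2000 per well; after 48 h, a single luminescence end-point is taken and curves fitted to the normalized data.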
mIDH1 inhibitor – human IDH1 R132H inhibition | O75874 | IDH1-R132H enzyme, NADPH consumption, diaphorase/resazurin fluorescence | Potency, µM (highest dose often 76.6 µM), without a hit: at the top dose activity change, negative = inhibition, hits mostly inhibitors | 390,000 compounds, 0.093% hits | AID 602179; further: potency means the concentration at half of the fitted maximal effect; on the % scale 0 is the no-effect control and ±100 the full control effect; nearly all actives have a fitted effect of over 65% in size
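IDH1-R132H (0.5 ug/mL dispensed) in pH 7.5 Tris buffer was preincubated 30 min with compound, then given a substrate mix of 0.016 mM NADPH and 2 mM alpha-KG for 80 min at room temperature; remaining NADPH was read by diaphorase/resazurin fluorescence.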
rTrxR1 inhibitor – rat TrxR1 inhibition. recombinant rTrxR1, NADPH fluorescence consumption, selenite substrate. O89049. 390,000 compounds, 1% hits. Potency, µM (titrated, usually from 114 µM), for the others: at the top dose activity change, negative = inhibition, most hits filed as inhibitors; further: potency means the concentration at half of the fitted maximal effect; on the % scale 0 is the no-effect control and ±100 the full control effect; nearly all actives have a fitted effect of over 65% in size
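Rat TrxR1 (90 nM in the dispensed reagent) was pre-reduced with 400 uM NADPH for 5 min at room temperature, then incubated with compound for 15 min. After 400 uM selenite was added, NADPH fluorescence (Ex 340/Em 450 nm) was followed for 8 min.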
Numbers without * were called inactive; ? = inconclusive; . = no result shown; [ ] = remark or other dose. Unless noted, the call rests on the fitted dose curve; in most records, active means well fitted curve in the direction sought with a large enough effect; inconclusive means small, poorly fitted or top-dose-only effect, or another doubt; inactive means no such curve, though single readings can be large; an effect the other way counts as inactive or inconclusive.

SMILES | TrxR1 substrate | Giardia kill | IL-2 act | BRCA1 expr up | mIDH1 inhibitor | rTrxR1 inhibitor
N[C@@H](Cc1cc(I)c(O)c(I)c1)C(=O)O | -3% | -6 | 0 | 2% | 4% | 13µM*
COc1ccc(N2C(=O)NC(=O)/C(=C\c3ccc([N+](=O)[O-])s3)C2=O)cc1 | -3%[57.1 µM] | -5 | -1 | 7% | -13% | 25µM*
CCC(=O)Nc1ccc(C(=O)OCc2ccccc2Cl)cc1 | -14% | 10 | 1 | 7.1µM* | 0% | -13%
COC(/C(C)=C/C=C/C(C)=C/c1coc(C)n1)C(C)C1CC(O)C2(C)OC2C=CC(C)C2CC(CC(=O)O2)CC2OC2C(=O)O1 (stereo not given) | 1% | ? | -1 | ? | 3% | 10µM*
O=c1[nH]c(=S)n(-c2cccc(Cl)c2)c(O)c1/C=N/N1CCOCC1 | -19% | 19 | 5 | -11% | -4% | ?
Cc1c(N=Cc2c(O)n(C3CCCCC3)c(=O)[nH]c2=O)c(=O)n(-c2ccccc2)n1C | 10%[57.1 µM] | -1 | 62* | -8% | 9% | -2%[57.1 µM]
CCC(=O)Nc1ccc(-c2ccc(N3CCN(C)CC3)nn2)cc1 | -4% | -15 | 1 | ? | -9% | 4%
Cc1cc([C@@H]2CCCN2C)on1 | 5%[57.1 µM] | . | . | . | . | 1%[57.1 µM]
Cc1ccccc1N1C(=O)NC(=O)/C(=C\c2ccc3c(c2)CCCN3Cc2ccccc2)C1=O | -1%[11.4 µM] | 7 | 0 | -50% | 52µM* | -28%[11.4 µM]
Cn1c(O)c(/C=C2\C=c3ccccc3=NC2=O)c(=O)n(C)c1=O | -5% | -4 | -2 | -2% | 21% | 35µM*
O=c1c2ccccc2nc2n1CCS2(=O)=O | -4% | -7 | -2 | -4% | 6% | ?
NC1C=CC=C(C(=O)O)C1 (stereo not given) | 6%[57.1 µM] | -4 | 0 | 10% | 0% | 23%[57.1 µM]
CCCOP(=O)(O)c1c([N+](=O)[O-])cc(C(F)(F)F)cc1[N+](=O)[O-] (tested in a mixture with another compound) | 4% | -15 | 0 | 10µM* | 4% | -9%
CCOC(=O)c1cc(CC)sc1/N=C/C1C(=O)NC(=S)NC1=O | -1% | -6 | -1 | 9% | 4% | 8.9µM*
Cc1cccc(N2C(=O)NC(=O)/C(=C\c3cnc(-c4ccccc4)nc3)C2=O)c1 | -2% | -17 | 1 | 16% | -6% | 10µM*
CCOc1ccc(N2C(=O)NC(=O)/C(=C\c3ccc(N4CCOCC4)cc3C)C2=O)cc1 | 3% | ? | -2 | -3% | 0% | ?
Cc1cccc(N2C(=O)NC(=O)/C(=C\c3ccc(N4CCOCC4)cc3)C2=O)c1 | -6% | 10 | 0 | 0% | 7% | ?
CN1C(=O)/C(=C\N2CCc3ccccc32)C(=O)NC1=S | -7% | -8 | 1 | -29% | -3% | -60%
Cc1ccc(N2C(=O)NC(=O)/C(=C/c3cnc(-c4ccccc4)nc3)C2=O)cc1C | 2% | 7 | ? | 18% | 4% | 6.3µM*
CCOC(=O)c1c(/N=C/C2C(=O)NC(=O)NC2=O)sc2c1CCC2 | 3% | -17 | 76* | -16% | -2% | -11%
CN(Cc1ccc(OC(F)F)cc1)C(=O)c1ccccc1Sc1ccccc1C#N | -6% | -9 | -7 | -51% | -4% | 12%
CCCc1[nH][nH]c(=O)c1C(c1ccccc1)C(C#N)C#N (stereo not given) | 6%[57.1 µM] | 2 | -1 | -5% | -6% | ?
C=CCN1C(=O)NC(=O)/C(=C/c2cnc(SC)nc2)C1=O | 10%[57.1 µM] | 7 | -2 | 3% | 0% | 14µM*
Cc1ccc2c(c1N)C(=O)c1ccccc1C2=O | -3% | -11 | 2 | 10µM* | 23% | 16%
CCC(=O)Nc1ccc(Cl)c(Cl)c1 | 2% | -13 | 0 | -11% | 13% | 12%
SMILES | TrxR1 substrate | Giardia kill | IL-2 act | BRCA1 expr up | mIDH1 inhibitor | rTrxR1 inhibitor
CCCc1[nH][nH]c(=O)c1C(c1ccc(Cl)cc1)C(C#N)C#N (stereo not given) | 6% | 0 | -2 | -4% | -8% | 3.2µM*
CCCN(CCC)[C@@H]1CCc2c(F)ccc(O)c2C1 | . | . | . | . | . | 8%
COc1ccc(N2C(=O)NC(=O)/C(=C/c3ccc([N+](=O)[O-])s3)C2=O)cc1 | -14% | -5 | -1 | -11% | -12% | 40µM*
Cc1cccc(N2C(=O)NC(=O)/C(=C/c3ccc(N4CCOCC4)cc3)C2=O)c1 | -8% | 0 | 1 | -1% | -4% | ?
ClCCN(CCCl)c1ccc(/C=C/c2ccnc3ccccc23)cc1 | -15% | . | . | -30% | . | -16%
COc1ccc(NC(=O)CSc2oc(-c3cccs3)nc2S(=O)(=O)c2ccccc2)c(OC)c1 | -5% | . | . | . | 0% | ?
COc1ccc(N2C(=O)/C(=C/C=C/c3ccccc3[N+](=O)[O-])C(=O)NC2=S)cc1 | 5%[57.1 µM] | -14 | 0 | 8% | -9% | ?
NC(Cc1cc(O)c(O)cc1O)C(=O)O (stereo not given) | 9%[57.1 µM] | . | . | -7% | . | 11µM*
CCOC(=O)Nc1ccc(NCc2ccc(F)cc2)nc1N | 28%[57.1 µM] | 4 | 2 | -34% | 15% | 11µM*
Brc1c(Br)c(Br)c2n[nH]nc2c1Br | 14%[57.1 µM] | . | . | . | . | 15%[57.1 µM]
C[N+](C)(C)CC1CCCc2ccccc2C1=O (stereo not given) | -3% | 8 | 0 | -73% | 4% | 71µM*
O=C1NC(=S)NC(=O)C1=Cc1ccc2c(c1)CCN2CCCCl | -6% | 0 | -1 | 4% | -18% | 28µM*
Cc1ccc(S(=O)(=O)Nc2ccc3ncccc3c2[N+](=O)[O-])cc1 | 15%[11.4 µM] | -22 | -6 | -18% | 7% | 34%[11.4 µM]
CCOc1ccc(N2C(=O)NC(=O)/C(=C\c3cc(OC)c(OC)cc3[N+](=O)[O-])C2=O)cc1 | 9%[57.1 µM] | 16 | -4 | -20% | -2% | 11µM*
N[C@@H](CCl)C(=O)O | 3%[57.1 µM] | 8 | 0 | 25% | 4% | 3%[57.1 µM]
CC(=O)NCC(N)C(=O)c1ccc(C)cc1 (stereo not given) | 3% | . | . | -15% | . | 11%
CC(C)c1ccc(N2C(=O)NC(=O)/C(=C\c3cnc(-c4ccccc4)nc3)C2=O)cc1 | 8%[57.1 µM] | -21 | 4 | 35% | -4% | 10µM*
C=CCN1C(=O)NC(=O)/C(=C/c2cc3c4c(c2)CCCN4CCC3)C1=O | -7% | 5 | 1 | 2% | -1% | 45µM*
COc1cccc(N2C(=O)NC(=O)/C(=C/c3ccc([N+](=O)[O-])s3)C2=O)c1 | -6%[57.1 µM] | -15 | -3 | 2% | 9% | ?
C=CCN1CC[C@]23c4c5ccc(O)c4O[C@@H]2/C(=N/N=C2\CC[C@@]4(O)C6Cc7ccc(O)c8c7[C@@]4(CCN6CC=C)[C@@H]2O8)CC[C@@]3(O)C1C5 | 17%[57.1 µM] | . | . | . | . | 20µM*
